Screening data from PubChem BioAssay.
NR2F2 inh: NR2F2 (human) inhibition, primary screen. HEK293T NGFI-A luciferase reporter, luminescence. AID 686940. hit rate 0.7% among 370,000. P24468. inhibition, % at 8.6 µM;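 active = inhibition above a per-plate cutoff, mean inhibition of test wells between control levels plus 3 SD, cut at about 38% in these data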;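 note: cells cotransfected with COUP-TFII expression vector driving the NGFI-A reporter; 0% = median of COUP-TF2 test wells and 100% = reporter-only cells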
NR5A2 inv ag: NR5A2 inverse agonism in reporter assay | inhibition, % at 3.6 µM | hit rate 0.13% among 360,000 | HEK293T StAR-luciferase reporter, LRH-1 transfected, 24 h | O00482;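 active = inhibition above the mean inhibition of all tested compounds plus 3 SD, cut at about 73% in these data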;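 note: 0% = DMSO wells and 100% = reporter-only cells lacking LRH-1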
NCOA1 inh: inhibitors of human steroid receptor coactivator 1 (SRC1) | Q15788 | HEK293 GAL4-SRC1 luciferase reporter, luminescence | inhibition, % at 3.6 µM | hit rate 0.12% among 360,000;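 active = inhibition above the campaign mean plus 3 SD, with each screening campaign given its own cutoff, cut at about 60% in these data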;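 note: 0% = DMSO treated cells and 100% = gossypol at 36 µM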
Target sequence (Q15788 whole entry, looked up, the tested form may be a part): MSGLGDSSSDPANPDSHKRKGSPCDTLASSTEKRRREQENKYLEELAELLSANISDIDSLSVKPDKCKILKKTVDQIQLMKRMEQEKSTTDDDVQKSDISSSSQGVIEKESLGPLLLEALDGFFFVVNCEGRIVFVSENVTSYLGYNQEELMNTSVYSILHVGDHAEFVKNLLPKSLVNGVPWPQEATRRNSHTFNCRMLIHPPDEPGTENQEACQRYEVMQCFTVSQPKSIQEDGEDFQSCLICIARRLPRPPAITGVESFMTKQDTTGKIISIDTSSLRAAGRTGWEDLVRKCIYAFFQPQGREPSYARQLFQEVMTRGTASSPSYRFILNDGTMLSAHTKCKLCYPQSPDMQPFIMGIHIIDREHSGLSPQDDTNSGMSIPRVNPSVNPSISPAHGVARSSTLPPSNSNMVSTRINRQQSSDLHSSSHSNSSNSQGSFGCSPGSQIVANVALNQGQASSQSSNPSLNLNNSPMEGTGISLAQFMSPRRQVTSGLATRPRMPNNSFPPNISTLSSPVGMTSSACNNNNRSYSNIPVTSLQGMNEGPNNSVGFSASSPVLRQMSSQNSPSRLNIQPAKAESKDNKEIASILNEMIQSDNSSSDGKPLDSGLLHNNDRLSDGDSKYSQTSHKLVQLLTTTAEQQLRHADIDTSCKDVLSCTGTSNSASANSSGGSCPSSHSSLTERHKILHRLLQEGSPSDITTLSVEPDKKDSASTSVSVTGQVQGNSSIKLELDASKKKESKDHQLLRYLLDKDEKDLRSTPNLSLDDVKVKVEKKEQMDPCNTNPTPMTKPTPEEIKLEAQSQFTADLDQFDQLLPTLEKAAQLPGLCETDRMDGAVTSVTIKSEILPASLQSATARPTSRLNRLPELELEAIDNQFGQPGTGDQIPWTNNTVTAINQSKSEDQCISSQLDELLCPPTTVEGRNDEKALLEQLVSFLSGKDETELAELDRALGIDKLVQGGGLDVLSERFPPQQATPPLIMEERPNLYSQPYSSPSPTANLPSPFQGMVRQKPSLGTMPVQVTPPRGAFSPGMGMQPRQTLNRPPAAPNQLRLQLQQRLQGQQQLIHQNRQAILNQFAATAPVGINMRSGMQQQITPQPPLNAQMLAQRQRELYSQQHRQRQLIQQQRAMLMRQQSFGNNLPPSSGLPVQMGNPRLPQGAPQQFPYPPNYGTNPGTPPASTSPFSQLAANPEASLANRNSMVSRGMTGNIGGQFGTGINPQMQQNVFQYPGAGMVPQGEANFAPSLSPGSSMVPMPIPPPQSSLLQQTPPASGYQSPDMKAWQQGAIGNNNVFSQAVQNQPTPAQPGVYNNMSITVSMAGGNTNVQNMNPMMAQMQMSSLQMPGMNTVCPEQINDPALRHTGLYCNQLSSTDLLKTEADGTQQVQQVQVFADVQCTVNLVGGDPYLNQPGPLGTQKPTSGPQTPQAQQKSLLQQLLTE
SRC2 inh: human SRC2 (NCOA2) inhibition; Q15596; hit rate 0.17% among 370,000; HEK293 GAL4-SRC2 luciferase reporter, luminescence; AID 651957; inhibition, % at 9 µM;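 active = inhibition above the mean inhibition of all tested compounds plus 3 SD, set per campaign, cut at about 52% in these data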;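 note: 0% = DMSO treated cells and 100% = cells given Gossypol at 36 µM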
Gli-Sufu block: antagonists of Gli-Sufu signaling | Sufu-KO-LIGHT fibroblasts, Gli luciferase reporter luminescence | inhibition, % at 5 µM | hit rate 0.74% among 340,000;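 active = inhibition above about 55%, limit read from the data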;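 note: 0% = DMSO-treated cells and 100% = wells with medium but no cells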
SRC3 inh: inhibitors of human steroid receptor coactivator 3 (SRC3); Q9Y6Q9; HEK293 GAL4-SRC3 luciferase reporter, luminescence; inhibition, % at 3.6 µM; hit rate 0.17% among 360,000;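 active = inhibition above a per-campaign cutoff, the mean of all compounds plus 3 SD, cut at about 60% in these data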;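 note: 0% = DMSO-treated cells and 100% = gossypol-treated cells at 36 µM; higher means less SRC3-driven luciferase light from the GAL4 reporter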
Gli antag conf: confirmation of Gli-SUFU pathway antagonists. shares compounds with Gli-Sufu block. Sufu-KO-LIGHT cells, Gli luciferase reporter, luminescence. inhibition, % at 5 µM. hit rate 40% among 2,500;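 active = mean inhibition at 5 µM reaching about 45%, limit read from the data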;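 note: plate controls were DMSO-treated cells for no effect and wells lacking cells for full effect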
SufuKO cytotox: counter-screen for Gli-SUFU antagonists: cytotoxicity | shares compounds with Gli-Sufu block | Sufu-KO-LIGHT cells cytotoxicity, ATP luminescence | cytotoxicity, % at 5 µM | hit rate 32% among 2,500;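 active = mean cytotoxicity at 5 µM above about 25%, limit read from the data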;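 note: cells exposed to compound overnight for roughly 16 to 18 hours; plate controls were DMSO wells with cells for no effect and medium without cells for full effect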
Wnt3a cs: Wnt3a reporter inhibition counter-screen; shares compounds with Gli-Sufu block; Wnt-LIGHT cells, Wnt3a-driven luciferase reporter, luminescence; inhibition, % at 6.25 µM; hit rate 20% among 2,500;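 active = mean inhibition above about 25%, limit read from the data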
VP16 Luc counter: inhibits VP16 reporter, flagging COUP-TFII antagonist hits | shares compounds with NR2F2 inh | HEK293 Gal4-VP16 luciferase reporter, luminescence | inhibition, % at 8.5 µM | hit rate 25% among 2,500 | AID 687007; in the data active = inhibition above about 13%
COUP-TFII conf: confirmation of human COUP-TFII (NR2F2) inhibitors. inhibition, % at 8.5 µM. hit rate 45% among 2,500. shares compounds with NR2F2 inh. HEK293 NGFI-A luciferase reporter, luminescence;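 active = mean inhibition over three repeats above a set limit taken from the earlier primary screen, cut at about 38% in these data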;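 note: 100% = cells given the luciferase reporter alone without the COUP-TF2 vector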
Numbers without * were called inactive; · = no result shown. A selection: hits, their analogues and other compounds. The true share with any hit is near 1.3%.

SMILES	NR2F2 inh	NR5A2 inv ag	NCOA1 inh	SRC2 inh	Gli-Sufu block	SRC3 inh	Gli antag conf	SufuKO cytotox	Wnt3a cs	VP16 Luc counter	COUP-TFII conf
COc1cc(C(=O)N2CCN(c3ncnc4sc(C)c(C)c34)CC2)cc(OC)c1OC	48*	34	13	-5	57*	9	54*	31*	-22	8	48*
CC(C)Cc1ccc(C(C)C(=O)Nc2cccnc2)cc1 (stereo unspecified)	46*	26	10	14	66*	16	45	19	19	3	41*
CCOC(=O)CC1CCCCN1C(=O)c1cc(COc2cccc3cnccc23)on1 (stereo unspecified)	71*	43	23	32	74*	31	62*	20	25	16*	78*
CC1(C)CC(N2CCCC2)=CC(=[N+]2CCCCCC2)C1	60*	69	35	13	83*	38	88*	34*	42*	14*	58*
Cc1cccc(NC(=O)c2cccc3c2-c2ccccc2C3=O)c1C	2	·	·	-17	·	·	·	·	·	·	·
NS(=O)(=O)c1ccc(NC(=O)CSc2ccccc2)cc1	2	17	-13	-24	-6	-9	·	·	·	·	·
Cc1ccc(NCC(=O)Nc2cccc(S(=O)(=O)N(C)C)c2)cc1S(=O)(=O)N1CCCCCC1	49*	23	21	14	51	26	41	25	-7	12	32
C[C@@H]1CN([C@H](C)CO)C(=O)c2cc(Br)cnc2O[C@H]1CN(C)C(=O)c1ccc(F)cc1	-15	·	·	0	·	·	·	·	·	·	·
COC(=O)[C@]12C[C@H](CC(=O)NCCc3ccccc3OC)C(=O)N(Cc3ccc4c(c3)OCO4)C1=C[C@H](C(C)(C)C)O[C@@H]2C	15	·	·	3	·	·	·	·	·	·	·
CCCCCCC[N+](CC)(CC)CCCCc1ccc(Cl)cc1	41*	70	4	-25	85*	52	88*	26*	10	15*	25
COC(=O)[C@]12C[C@H](CC(=O)NCc3cccs3)C(=O)N(CCC3=CCCCC3)C1=C[C@H](C(C)(C)C)O[C@@H]2C	-12	·	·	-4	·	·	·	·	·	·	·
O=C(NCCc1ccccc1)C(c1cccs1)N(C(=O)c1csnn1)C1CC1 (stereo unspecified)	-4	-15	19	20	-8	6	·	·	·	·	·
O=C(NC(c1cccnc1)C(F)(F)F)c1cc(COc2ccc3c(c2)CCCC3)on1 (stereo unspecified)	42*	-41	-41	-34	61*	-43	59*	31*	-95	-75	10
CN(Cc1nccs1)C(=O)c1cc(COc2cccc3cnccc23)on1	54*	35	28	40	58*	42	42	20	0	5	47*
COc1ccccc1-c1nnc(SCC#CCOC(=O)c2ccc(F)cc2)o1	2	·	·	·	·	·	·	·	·	·	·
O=c1cc(CSc2nnc(-c3cccs3)n2Cc2ccccc2)nc2sc3ccccc3n12	62*	27	0	29	62*	10	57*	33*	37*	-8	15
Cc1cc(C)cc(NC(=O)NCCCN2CCN(c3ccc(F)cc3)CC2)c1	11	·	·	6	·	·	·	·	·	·	·
O=C(N1CCOCC1)N1CC[C@H]2[C@H](CCCN2Cc2cc(F)cc(F)c2)C1	0	·	·	-10	·	·	·	·	·	·	·
